Screening data from PubChem.
CF NFkB inh – inhibitors of PAF-induced NF-kB signaling, primary screen, cell-based, GFP fluorescence, uHTS. KKLEB NF-kB-GFP reporter, GFP fluorescence overnight. inhibition, % at 5 µM. 360,000 compounds, 0.86% hits;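 active means at least 50% inhibition at 5 µM, scaled per plate between neutral and stimulator controls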;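 further: PAF is a Pseudomonas aeruginosa culture filtrate used as stimulus; plate controls were PAF-stimulated DMSO wells for no effect and unstimulated DMSO wells for full effect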
KKLEB cytotox – cytotoxicity in KKLEB CF airway cells, primary screen, cytotoxicity control for CF NF-kB inhibitor project, cell-based, uHTS, fluorescence assay plates; KKLEB CF airway cells viability, ATPlite luminescence, overnight; stronger effect = lower value; cells stimulated with P. aeruginosa culture filtrate; activity change (cytotoxicity), % at 5 µM; 360,000 compounds, 0.36% hits;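 active means corrected activity change at or below -50% at 5 µM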
HIF-2a inh – HIF-2a reporter inhibitors, primary screen, luminescence, 786-0 RCC cells. inhibition, % at 18.8 µM. 786-0 RCC cells HIF-2a reporter, luciferase luminescence, overnight. 360,000 compounds, 0.72% hits;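 active means inhibition of the luminescence signal of 40% or more relative to plate controls, in a single-dose primary screen at 18.75 µM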
TROY NFkB inh – inhibitors of TROY-driven NF-kB signaling, primary screen, Q293 LMP1-TROYcd cells, NF-kB luciferase, uHTS | Q293 LMP1-TROYcd NF-kB luciferase reporter, 4 h | inhibition, % at 10 µM | 360,000 compounds, 0.98% hits;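 active means compounds whose plate-normalised and pattern-corrected inhibition of the luciferase reporter signal at the single screening dose is 50% or more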
TWEAK-Fn14 inh – inhibitors of TWEAK-Fn14 signaling, primary screen, luciferase reporter cells, uHTS; TWEAK-stimulated Fn14 reporter cells, luciferase luminescence, 8 h; inhibition, % at 10 µM; 360,000 compounds, 2% hits; AID 1159606, 2016; in the data active means inhibition above about 50%
Peg3 promoter – Peg3 promoter-driven luciferase inhibitors, primary screen, cell-based, HeLa, luciferase luminescence. HeLa PEG-Prom luciferase reporter, overnight. inhibition, % at 20 µM. 360,000 compounds, 1.7% hits. AID 588405, 2011;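 active means inhibition of at least 50% at 20 µM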
Mdm2-MdmX confirm – retested Mdm2-MdmX interaction blockers, confirmation, cell-based, luminescence, single concentration, set 2; SaOS-2 split-luciferase Mdm2/MdmX complementation; 740 compounds, 99% hits; inhibition, % at 8 µM; shares compounds with HIF-2a inh;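 active means mean inhibition of the luminescence signal across two replicates at or above 26 percent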
Target sequence (O15151 whole entry, looked up): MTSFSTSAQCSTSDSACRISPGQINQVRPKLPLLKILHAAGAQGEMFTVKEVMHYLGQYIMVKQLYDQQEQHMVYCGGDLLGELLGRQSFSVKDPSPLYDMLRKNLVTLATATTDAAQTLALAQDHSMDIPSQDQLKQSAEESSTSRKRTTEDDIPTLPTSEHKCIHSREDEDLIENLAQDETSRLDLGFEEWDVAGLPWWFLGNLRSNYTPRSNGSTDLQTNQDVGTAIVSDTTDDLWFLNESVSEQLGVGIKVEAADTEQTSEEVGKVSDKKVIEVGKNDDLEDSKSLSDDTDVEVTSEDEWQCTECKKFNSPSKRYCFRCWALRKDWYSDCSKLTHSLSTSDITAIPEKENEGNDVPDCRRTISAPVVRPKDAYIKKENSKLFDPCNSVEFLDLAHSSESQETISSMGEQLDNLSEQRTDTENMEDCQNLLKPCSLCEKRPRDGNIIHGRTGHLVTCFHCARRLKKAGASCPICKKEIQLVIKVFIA
Target sequence (Q00987 whole entry, looked up): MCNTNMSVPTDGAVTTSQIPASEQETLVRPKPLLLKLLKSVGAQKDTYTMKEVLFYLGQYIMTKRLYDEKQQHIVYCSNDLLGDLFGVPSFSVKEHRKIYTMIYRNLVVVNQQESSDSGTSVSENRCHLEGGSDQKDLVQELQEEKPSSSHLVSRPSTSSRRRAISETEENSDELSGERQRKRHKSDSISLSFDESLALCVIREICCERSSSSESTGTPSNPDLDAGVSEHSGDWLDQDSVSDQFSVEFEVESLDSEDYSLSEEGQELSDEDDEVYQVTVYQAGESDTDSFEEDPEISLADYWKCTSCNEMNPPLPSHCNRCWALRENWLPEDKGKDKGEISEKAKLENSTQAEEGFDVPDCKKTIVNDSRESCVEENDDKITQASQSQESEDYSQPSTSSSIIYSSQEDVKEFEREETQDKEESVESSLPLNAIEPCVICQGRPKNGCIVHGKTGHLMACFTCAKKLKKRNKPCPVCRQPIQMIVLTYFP
HIF-2a conf – HIF-2a reporter inhibitor retest, confirmation, luminescence, 786-0 RCC cells. 1,800 compounds, 56% hits. shares compounds with HIF-2a inh. inhibition, % at 18.8 µM. HIF-2a luciferase reporter luminescence, overnight;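 active means mean inhibition across four replicates of at least 40 percent at the single tested concentration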
HIF-1a cs – HIF-1a luciferase reporter signal reduction – MiaPaCa-2 cells, single concentration, counter-screen for HIF-2a inhibitor project, confirmation | shares compounds with HIF-2a inh | MiaPaCa-2 HIF-1a luciferase reporter, desferoxamine, overnight | inhibition, % at 18.8 µM | 1,800 compounds, 72% hits | AID 651589, 2012;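 active means mean inhibition of the reporter signal across four replicates at the single tested dose of 50% or more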
Active calls of the source: *. This is a sample that favours compounds with a hit; in the whole collection about 4% have one here.

O=C(NCc1cccnc1)/C(=C\c1ccc(-c2ccc(Cl)c(Cl)c2)o1)S(=O)(=O)c1ccccc1 was read as CF NFkB inh 98.6*, KKLEB cytotox -98.2*, HIF-2a inh 97.1*, TROY NFkB inh 89.4*, TWEAK-Fn14 inh 105.0*, Peg3 promoter 101.7*, HIF-2a conf 98.7* and HIF-1a cs 106.2*.
`Cc1c(CC(=O)NCCCC(=O)O)c(=O)oc2cc3c(cc12)CCC(C)(C)O3` gave CF NFkB inh 9.9, KKLEB cytotox -5.8, HIF-2a inh 61.5*, TROY NFkB inh 38.6, TWEAK-Fn14 inh 81.1*, Peg3 promoter 25.4, HIF-2a conf 81.2* and HIF-1a cs 86.2*.
For CC(C)(C)c1cc(C(c2cccnc2)N2CCN(CCO)CC2)cc(C(C)(C)C)c1O (stereo unspecified) the results were CF NFkB inh 27.5, KKLEB cytotox -6.9, HIF-2a inh 88.9*, TROY NFkB inh 9.3, TWEAK-Fn14 inh 41.8, Peg3 promoter 104.4*, Mdm2-MdmX confirm 103.2*, HIF-2a conf 80.4* and HIF-1a cs 74.5*.
`CCC(C)(C)NC(=O)C(c1ccc(F)cc1)N(Cc1ccc(OC)cc1)C(=O)c1cnccn1` (stereo unspecified) gave CF NFkB inh -2.9, KKLEB cytotox 6.4, HIF-2a inh -124.9, TROY NFkB inh 6.2, TWEAK-Fn14 inh -12.5 and Peg3 promoter -76.1.
Cc1nc2cc(-c3ccc(Cl)cc3)nn2c(C)c1CCC(=O)NC(C)c1ccc2c(c1)OCCO2 (stereo unspecified) was read as CF NFkB inh -1.4, KKLEB cytotox -5.3, HIF-2a inh 81.9*, TROY NFkB inh 33.3, TWEAK-Fn14 inh 56.1*, Peg3 promoter 8.6, HIF-2a conf 92.8* and HIF-1a cs 89.1*.
`Cc1noc2ncnc(Sc3c(Cl)cccc3Cl)c12` gave CF NFkB inh 16.0, KKLEB cytotox 5.8, HIF-2a inh 42.6*, TROY NFkB inh 57.0*, TWEAK-Fn14 inh 25.2, Peg3 promoter 96.8*, HIF-2a conf 23.1 and HIF-1a cs 95.0*.
Screening CC(C)(C)c1ccc(C(=O)NCC(=O)OCc2ccc([N+](=O)[O-])cc2)cc1 returned CF NFkB inh 4.2, KKLEB cytotox 1.2, HIF-2a inh 12.7, TROY NFkB inh 15.7, TWEAK-Fn14 inh -10.8 and Peg3 promoter 9.3.
CCC(C)c1ccc(OCc2ccc(C(=O)O)o2)cc1 (stereo unspecified) was read as CF NFkB inh -5.6, KKLEB cytotox -1.7, HIF-2a inh 55.0*, TROY NFkB inh -97.2, TWEAK-Fn14 inh 3.1, Peg3 promoter 41.1, HIF-2a conf 33.3 and HIF-1a cs -65.9.
For O=S(=O)(c1ccc2c(c1)C(=NO)c1cc(S(=O)(=O)N3CCCCC3)ccc1-2)N1CCCCC1 the results were CF NFkB inh 99.9*, KKLEB cytotox -105.8*, HIF-2a inh 86.9*, TROY NFkB inh -21.9, TWEAK-Fn14 inh 12.6, Peg3 promoter 86.1*, HIF-2a conf 81.7* and HIF-1a cs 103.4*.
Screening CC1CN(c2ccc([N+](=O)[O-])c(NCCOc3ccccc3)c2)CC(C)N1 (stereo unspecified) returned CF NFkB inh 11.3, KKLEB cytotox -1.3, HIF-2a inh -5.7, TROY NFkB inh -45.4, TWEAK-Fn14 inh -28.1 and Peg3 promoter 29.4.
Screening O=C(Cn1ncc(Cl)c(Cl)c1=O)NC(=O)NC1CCCCC1 returned CF NFkB inh 90.5*, KKLEB cytotox -64.3*, HIF-2a inh 84.2*, TROY NFkB inh 48.9, TWEAK-Fn14 inh 104.1*, Peg3 promoter 89.3*, Mdm2-MdmX confirm 101.5*, HIF-2a conf 91.7* and HIF-1a cs 105.6*.
COc1ccc(/C=C2/SC(=S)N(CCCC(=O)Nc3ccc(O)cc3)C2=O)cc1 was read as CF NFkB inh -16.6, KKLEB cytotox 2.0, HIF-2a inh 31.2, TROY NFkB inh -21.9, TWEAK-Fn14 inh -1.7, Peg3 promoter -120.8 and Mdm2-MdmX confirm 102.2*.
`CCCn1c(CC)nc([N+](=O)[O-])c1S(=O)(=O)c1ccccc1` gave CF NFkB inh 52.0*, KKLEB cytotox -26.7, HIF-2a inh 45.9*, TROY NFkB inh 48.4, TWEAK-Fn14 inh 1.3, Peg3 promoter -0.6, HIF-2a conf 29.3 and HIF-1a cs 47.0.
CC(O)CC(=O)OC[C@]12CC[C@H]3[C@@](C)(CC[C@H]4C(C)(C)CCC[C@]34C)[C@@H]1CC(C1=CC(=O)OC1O)O2 (stereo partly specified) was read as CF NFkB inh 104.4*, KKLEB cytotox -88.0*, HIF-2a inh 93.4*, TROY NFkB inh 88.9*, TWEAK-Fn14 inh 106.0*, Peg3 promoter 99.1*, HIF-2a conf 96.2* and HIF-1a cs 107.5*.
Cc1noc(/C=C/c2ccccn2)c1[N+](=O)[O-] was read as CF NFkB inh 5.0, KKLEB cytotox -10.7, HIF-2a inh 72.7*, TROY NFkB inh 23.1, TWEAK-Fn14 inh 56.2*, Peg3 promoter 26.4, HIF-2a conf 86.5* and HIF-1a cs 106.4*.
`O=c1[nH]c(CN2CCN(S(=O)(=O)/C=C/c3ccccc3)CC2)nc2cc(Cl)ccc12` gave CF NFkB inh -10.1, KKLEB cytotox -24.3, HIF-2a inh 50.0*, TROY NFkB inh 5.4, TWEAK-Fn14 inh -3.2, Peg3 promoter 44.4, HIF-2a conf 18.1 and HIF-1a cs 93.1*.
For COc1cc2c(OC(C)=O)c3c(c(-c4ccc5c(c4)OCO5)c2cc1OC)C(=O)OC3 the results were CF NFkB inh 16.6, KKLEB cytotox -34.7, HIF-2a inh -46.4, TROY NFkB inh -17.8, TWEAK-Fn14 inh -103.4, Peg3 promoter 78.4* and Mdm2-MdmX confirm 88.2*.
Screening CC1CCC(C(C)C)C(OC(=O)CSc2nc(N)cc(=O)[nH]2)C1 (stereo unspecified) returned CF NFkB inh 1.9, KKLEB cytotox -0.3, HIF-2a inh 6.1, TROY NFkB inh 3.2, TWEAK-Fn14 inh 0.1 and Peg3 promoter 17.2.
For CN(C)CCCN(C(=O)c1ccc(S(=O)(=O)N2CCc3ccccc3C2)cc1)c1nc2c(F)cccc2s1 the results were CF NFkB inh 14.0, KKLEB cytotox -11.6, HIF-2a inh 9.7, TROY NFkB inh -22.8, TWEAK-Fn14 inh 0.3 and Peg3 promoter -20.6.
`CCN(CC)S(=O)(=O)c1ccc(S(=O)(=O)N2CCN(C(=O)c3ccco3)CC2)cc1` gave CF NFkB inh 5.3, KKLEB cytotox -9.3, HIF-2a inh 1.4, TROY NFkB inh -1.3, TWEAK-Fn14 inh -18.5 and Peg3 promoter 18.3.
